FPR binder: human FPR ligand, with FPRL1 counter-screen; P21462; FPR-expressing cells, fluorescent ligand binding, flow cytometry; inhibition, % (concentration not given with the values); 24,000 tested, 0.74% active;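 also: 0% = buffer wells and 100% = receptor blocker peptide wells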
Prostate diff: LNCaP prostate cell differentiation activation. flow cytometry side scatter, 4 d. side scatter shift, % at 10 µM. 24,000 tested, 0.56% active;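 active = side scatter shift above 30%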;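 also: androgen-responsive LNCaP prostate cancer cells in charcoal-stripped serum medium; percent of cells past a gate set so DMSO wells show 10% shift; higher shift means more granular cells and more differentiation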
VLA-4 antagonist: inhibitors of LDV-FITC ligand binding to Mn2+-activated human VLA-4 integrin; P13612; Jurkat cells, LDV-FITC binding with Mn2+, flow cytometry; 100% = Mn2+-driven binding gain fully reversed; 24,000 tested, 0.2% active; inhibition, % at 10 µM (by protocol);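 active = inhibition above 50%; inconclusive = compound itself fluorescent, judged against control cell fluorescence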;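 also: 0% = Mn2+ stimulated cells lacking compound and 100% = ligand binding without Mn2+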
Target sequence (P13612 whole entry, looked up): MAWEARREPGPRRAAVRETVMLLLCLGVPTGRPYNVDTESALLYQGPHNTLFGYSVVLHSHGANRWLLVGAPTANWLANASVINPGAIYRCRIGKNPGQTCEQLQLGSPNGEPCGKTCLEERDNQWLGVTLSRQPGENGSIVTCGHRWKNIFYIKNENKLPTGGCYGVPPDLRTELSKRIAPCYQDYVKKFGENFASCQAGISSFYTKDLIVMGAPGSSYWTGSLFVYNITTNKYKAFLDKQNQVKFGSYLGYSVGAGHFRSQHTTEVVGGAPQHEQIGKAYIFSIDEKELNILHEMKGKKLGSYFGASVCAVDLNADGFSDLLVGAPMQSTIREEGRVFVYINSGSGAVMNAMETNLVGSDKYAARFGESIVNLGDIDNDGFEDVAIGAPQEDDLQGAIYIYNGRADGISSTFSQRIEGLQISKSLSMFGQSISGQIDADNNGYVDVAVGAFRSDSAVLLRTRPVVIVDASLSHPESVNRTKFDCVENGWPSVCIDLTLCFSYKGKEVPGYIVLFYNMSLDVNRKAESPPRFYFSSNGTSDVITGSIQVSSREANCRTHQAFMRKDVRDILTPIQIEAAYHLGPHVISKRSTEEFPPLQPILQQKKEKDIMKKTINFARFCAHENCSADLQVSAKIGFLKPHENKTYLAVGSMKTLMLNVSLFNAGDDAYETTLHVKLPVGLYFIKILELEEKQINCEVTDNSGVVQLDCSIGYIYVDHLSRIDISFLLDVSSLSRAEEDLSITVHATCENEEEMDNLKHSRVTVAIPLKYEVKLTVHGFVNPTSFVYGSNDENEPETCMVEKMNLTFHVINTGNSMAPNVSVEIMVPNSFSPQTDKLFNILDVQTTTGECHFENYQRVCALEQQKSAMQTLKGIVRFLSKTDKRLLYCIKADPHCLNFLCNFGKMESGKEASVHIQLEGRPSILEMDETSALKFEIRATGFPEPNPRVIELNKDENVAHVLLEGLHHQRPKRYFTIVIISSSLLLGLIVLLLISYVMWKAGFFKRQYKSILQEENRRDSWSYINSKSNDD
Autofluor Jurkat: compound fluoresces in Jurkat cells, VLA-4 screen interference | 24,000 tested, 0.61% active | fluorescence ratio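 (tested at 10 µM compound in the well)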 | compound autofluorescence, flow cytometry; hits give high values; 1 = vehicle-only cell background | AID 576;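 active = fluorescence ratio above 2.44, which is 1 plus 3 SD of all ratios; inconclusive = signal too bright to measure linearly, ratio around 10 or more; inactive = fluorescence ratio below 2.44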;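 also: green fluorescence of cells measured with 488 nm excitation and 530 nm emission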
VLA-4 agonist: allosterically activates the human VLA-4 integrin | P13612 | Jurkat cells, LDV-FITC binding, flow cytometry | activation, % at 10 µM (by protocol) | 24,000 tested, under 10 active | AID 528;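 active = fluorescent ligand binding to cells raised by more than 40% of the manganese-induced maximum; inconclusive = compound's own fluorescence above 85% of the ligand control signal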;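 also: 0% = ligand binding without compound and 100% = manganese-stimulated maximal binding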
FPRL1 binder: binds the human formylpeptide receptor-like-1 FPRL1; FPRL1-expressing cells, fluorescent ligand binding inhibition, flow cytometry; inhibition, % (no concentration beside the values); 24,000 tested, 0.3% active;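 also: 0% = buffer alone and 100% = receptor blocker peptide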
An asterisk follows results filed as active; ? = inconclusive; / = no result shown. An excerpt weighted towards active compounds, which were near 2.4% of everything screened. Rule as the data show it, unless noted: active = inhibition above about 30%; inconclusive = no clear call, values can overlap the other calls; inactive = below that.

SMILES | FPR binder | Prostate diff | VLA-4 antagonist | Autofluor Jurkat | VLA-4 agonist | FPRL1 binder
O=C(CCn1c(=O)oc2ccccc21)N1CCN(c2ccccc2F)CC1 | -2 | 6 | -12 | 1.1 | 0 | -2
CSc1ccc(C2NC(=O)c3c(sc4c3CCN(C)C4)N2)cc1 (configuration not stated) | -3 | 13 | ? | 4.7* | ? | -4
Cc1onc(-c2ccccc2)c1C(=O)NC(C)C | 8 | 9 | 0 | 0.99 | 6 | 12
O=C(CN1CCN(c2ccc(F)cc2)CC1)c1ccc2c(c1)OCO2 | 3 | 13 | 13 | 1 | -1 | 2
CCCCn1c(NC(C)=O)c(C#N)c2nc3ccccc3nc21 | 66* | / | / | / | / | 4
COc1ccc(C2CCCN2C(=O)Nc2ccc(F)cc2)cc1OC (configuration not stated) | -3 | 2 | -11 | 1.1 | 5 | 1
COc1ccc(-c2nc(CN3CCC(C(=O)NC4CCCc5ccccc54)CC3)c(C)o2)cc1OC (configuration not stated) | -4 | 39* | -1 | 1.1 | -10 | -2
Cc1ccc(-n2nc(C(=O)NCc3ccco3)c3c4ccccc4n(C)c3c2=O)cc1 | 0 | 8 | 30 | 0.87 | -12 | 2
Cn1cc(CC(=O)Nc2cccc(C#N)c2)c2ccccc21 | 12 | 11 | 4 | 1 | -2 | 0
COc1ccc2cnn(-c3ccccc3)c(=O)c2c1OC | 36* | 16 | -30 | 1 | -2 | 45*
COc1ccc(-c2noc(CCC(=O)NCCCN3CCC(Cc4ccccc4)CC3)n2)cc1 | -3 | 32* | 9 | 1.2 | -3 | 2
CCN(CC)CCNC(=O)c1nn(-c2ccc(C)cc2)c(=O)c2c1c1ccccc1n2C | 1 | 36* | 11 | 1.1 | -12 | -15
COc1ccccc1C1/C(=C(/O)c2ccccc2)C(=O)C(=O)N1CC(C)O (configuration not stated) | 42* | 6 | 17 | 1 | -3 | -3
Cc1c(C(=O)NCc2ccccn2)sc2nc(-c3ccc(F)cc3)cn12 | -4 | 4 | 3 | 1 | -2 | -10
O=C1C(CCS(=O)c2ccccc2)C(=O)N(c2ccccc2)N1c1ccccc1 (configuration not stated) | 34* | 2 | 58* | 0.98 | -42 | -7
CCn1cc(C(=O)NC2CCC(C)CC2)c(=O)c2cc(S(=O)(=O)N3CCCCC3)ccc21 (configuration not stated) | 32* | 3 | 0 | 1 | 5 | 0
COc1ccccc1CNC(=O)C1CCN(Cc2nc(-c3ccc(Cl)cc3)oc2C)CC1 | 2 | 32* | ? | 1.3 | ? | -4
O=S1(=O)C=C(Sc2nc3cc(Cl)ccc3o2)c2ccccc21 | -20 | 25 | ? | 9.6* | ? | -44
O=c1[nH]c(Nc2ccccc2)cc2ccccc12 | -5 | 7 | ? | 2.9* | ? | 10
CCOC(=O)N1CCC(N2C(=O)c3ccc(C(=O)NC4CCCCCC4)cc3C2=O)CC1 | -11 | 11 | 26 | 1 | -4 | -1
CCOC(=O)c1nn(-c2ccc(OC)cc2)c(=O)c2c(NC(=O)c3ccco3)scc12 | 6 | 16 | -3 | 1 | 0 | -6
CC1CN=C(N(C(=O)Nc2ccccc2)c2ccc(S(=O)(=O)N3CCOCC3)cc2)S1 (configuration not stated) | -2 | 7 | -12 | 1.1 | 4 | -3
Cc1cccn2c(=O)c3cc(C(=O)N4CCc5ccccc5C4)n(C)c3nc12 | -1 | 4 | 24 | 1.2 | -3 | 2
Cc1c(C(=O)Nc2ccc3c(c2)OCO3)sc2nc(-c3ccccc3)cn12 | 6 | 3 | 20 | 1.2 | -3 | 11
Cc1cccc(N2CCN(C(=O)C3CCCN(S(=O)(=O)c4cccc5cccnc45)C3)CC2)c1C (configuration not stated) | 3 | 16 | -11 | 1.1 | -5 | 5
SMILES | FPR binder | Prostate diff | VLA-4 antagonist | Autofluor Jurkat | VLA-4 agonist | FPRL1 binder
O=C(NCC12CC3CC(CC(C3)C1)C2)c1nn2c(c1Cl)NC(c1ccco1)CC2C(F)(F)F (configuration not stated) | -7 | 25 | 55* | 1.2 | 8 | -2
C=CCn1c(NC(=O)c2ccccc2Cl)c(C#N)c2nc3ccccc3nc21 | 4 | / | / | / | / | -7
Cc1oc(-c2ccc(Cl)cc2)nc1CN1CCC(C(=O)N2CCN(Cc3ccccc3)CC2)CC1 | -4 | 78* | ? | 1.2 | ? | 4
CCOC(=O)CSc1nc2ccccc2n2cnnc12 | ? | 10 | ? | 7.3* | ? | -49
CCOC(=O)CSc1nc2ccccc2n1CC(=O)N1CCN(c2ccccc2)CC1 | 1 | 12 | 1 | 1.1 | -4 | 12
CCCOc1cccc(C2C(C(=O)c3ccc(C)o3)=C(O)C(=O)N2CCCN(C)C)c1 (configuration not stated) | -6 | / | / | / | / | 4
COc1ccc(CCNC(=O)C2CCN(Cc3nc(-c4ccccc4F)oc3C)CC2)cc1OC | -4 | 4 | -1 | 1.1 | 1 | -6
Cc1cc2oc(C(=O)NC3CCS(=O)(=O)C3)c(C)c2cc1C (configuration not stated) | 48* | 12 | -19 | 1.1 | -5 | 51*
CCn1cc(C(=O)NC2CCCC2)c(=O)c2cc(S(=O)(=O)N3CCOCC3)ccc21 | 2 | 14 | 15 | 1.1 | -6 | -2
Cc1onc(-c2ccccc2)c1C(=O)NC(CC(=O)O)c1ccc(OC(C)C)cc1 (configuration not stated) | -1 | 10 | 86* | 1 | -7 | 6
COc1ccccc1C1/C(=C(/O)c2ccccc2)C(=O)C(=O)N1CCO (configuration not stated) | 51* | 16 | 46 | 0.95 | 5 | -2
NC(=O)c1oc2ccccc2c1NC(=O)c1nc2ccccc2s1 | -4 | 22 | ? | 5.4* | ? | 3
Cc1ccc(NC(=O)c2cc(-c3cccc(O)c3)on2)cc1C | 3 | 7 | 8 | 1 | -2 | -3
N=c1n(CCN2CCCCC2)c2ccccc2n1CC(O)COc1ccccc1 (configuration not stated) | 8 | 64* | -12 | 1.1 | 2 | 7
Cc1c(C(=O)Nc2ccccc2)sc2nc(-c3ccccc3)cn12 | -6 | 4 | 74* | 1.3 | -11 | -4
CCOC(=O)N1CCC(Nc2nc3ccccc3n3cnnc23)CC1 | -3 | 8 | 6 | 0.99 | 0 | -4
Cc1cc(O)c(NC(=O)c2ccc(Br)o2)cc1C | 0 | 11 | 4 | 1.3 | -3 | 3
Cc1ccc(-c2nc(C(=O)NC3CCCCCC3)no2)cc1 | 1 | 3 | -6 | 1 | 4 | 0
CCOC(=O)CSc1nc2ccccc2n1C(=O)OCC | -4 | 20 | ? | 2.8* | ? | -8
CCCCCn1c2nc3ccccc3nc2c2c(=O)n(CC(C)C)cnc21 | 1 | 16 | 1 | 1 | 2 | 2
CCOC(=O)N1CCC(NS(=O)(=O)c2cc3c(cc2Cl)NC(=O)CO3)CC1 | -19 | 2 | ? | 5.1* | ? | -8
Cc1cccc2sc(NC(=O)C3CCCN(S(=O)(=O)c4cccc5nonc45)C3)nc12 (configuration not stated) | -13 | 9 | ? | 2.6* | ? | 7

Source: PubChem BioAssay
